Results on ten sequences are retold here after article PMC11006913.

Numbering of substitutions follows the chain as printed.

Holding throughout (test): PBM; 200 nM protein, PBS
What all share (conditions): dsDNA, one strand shown

Assay [1] addresses HOXA4 (Homo sapiens, UniProt Q00056 201-287, W262R).
Assay [2] deals with HOXC9 (Homo sapiens, UniProt P31274 178-260, K195R).
Assay [3] concerns the target HOXA4 (Homo sapiens, UniProt Q00056 201-287, R217L).
Assay [4] has as its target HOXC9 (Homo sapiens, UniProt P31274 178-260).
Assay [5] deals with HOXD13 (Homo sapiens, UniProt P35453 263-343, T313R).
HOXD13 (Homo sapiens, UniProt P35453 263-343, T313R), sequence (P35453 263-343 T313R): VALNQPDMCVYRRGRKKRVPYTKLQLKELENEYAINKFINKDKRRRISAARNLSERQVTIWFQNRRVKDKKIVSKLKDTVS
Assay [6] deals with HOXC9 (Homo sapiens, UniProt P31274 178-260, R193K).
HOXC9 (Homo sapiens, UniProt P31274 178-260, R193K), sequence (P31274 178-260 R193K): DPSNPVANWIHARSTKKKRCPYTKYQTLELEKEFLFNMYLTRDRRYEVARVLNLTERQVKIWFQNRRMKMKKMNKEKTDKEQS
Assay [7] concerns the target HOXD13 (Homo sapiens, UniProt P35453 263-343).
The target in assay [8] is HOXA4 (Homo sapiens, UniProt Q00056 201-287).
HOXA4 (Homo sapiens, UniProt Q00056 201-287), sequence (Q00056 201-287): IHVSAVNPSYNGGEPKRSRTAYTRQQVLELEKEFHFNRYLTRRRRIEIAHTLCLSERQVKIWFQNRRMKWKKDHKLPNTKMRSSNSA
Assay [9] concerns the target HOXD13 (Homo sapiens, UniProt P35453 263-343, T313A).
For assay [10], the target named is HOXC9 (Homo sapiens, UniProt P31274 178-260, R222W).
HOXC9 (Homo sapiens, UniProt P31274 178-260, R222W), sequence (P31274 178-260 R222W): as the sequence (P31274 178-260 R193K) above, with K16R, R45W counted along it
The target of assay [11] is HOXA4 (Homo sapiens, UniProt Q00056 201-287, W262F).
HOXA4 (Homo sapiens, UniProt Q00056 201-287, W262F), sequence (Q00056 201-287 W262F): as the sequence (Q00056 201-287) above, with W62F counted along it
In assay [12] the target is PRRX1 (Homo sapiens, UniProt P54821 80-166, F113S).
PRRX1 (Homo sapiens, UniProt P54821 80-166, F113S), sequence (P54821 80-166 F113S): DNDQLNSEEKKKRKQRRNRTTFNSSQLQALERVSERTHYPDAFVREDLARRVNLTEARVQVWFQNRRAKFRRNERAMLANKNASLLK
The target in assay [13] is PRRX1 (Homo sapiens, UniProt P54821 80-166).
PRRX1 (Homo sapiens, UniProt P54821 80-166), sequence (P54821 80-166): as the sequence (P54821 80-166 F113S) above, with S34F counted along it
Assay [14] deals with HOXA7 (Homo sapiens, UniProt P31268 116-202).
HOXA7 (Homo sapiens, UniProt P31268 116-202), sequence (P31268 116-202): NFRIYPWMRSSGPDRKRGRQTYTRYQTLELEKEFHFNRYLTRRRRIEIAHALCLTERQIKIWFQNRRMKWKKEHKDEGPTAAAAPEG
The target in assay [15] is HOXC10 (Homo sapiens, UniProt Q9NYD6 254-340).
HOXC10 (Homo sapiens, UniProt Q9NYD6 254-340), sequence (Q9NYD6 254-340): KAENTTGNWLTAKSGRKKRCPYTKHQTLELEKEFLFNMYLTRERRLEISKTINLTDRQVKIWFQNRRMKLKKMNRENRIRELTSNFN
The target of assay [16] is ALX3 (Homo sapiens, UniProt O95076 139-225, N203Q).
ALX3 (Homo sapiens, UniProt O95076 139-225, N203Q), sequence (O95076 139-225 N203Q): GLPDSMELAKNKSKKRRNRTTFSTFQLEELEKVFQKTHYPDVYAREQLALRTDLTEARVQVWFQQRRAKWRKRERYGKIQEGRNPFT
The target in assay [17] is HOXC10 (Homo sapiens, UniProt Q9NYD6 254-340, K271E).
HOXC10 (Homo sapiens, UniProt Q9NYD6 254-340, K271E), sequence (Q9NYD6 254-340 K271E): as the sequence (Q9NYD6 254-340) above, with K18E counted along it
The target of assay [18] is ALX3 (Homo sapiens, UniProt O95076 139-225).
ALX3 (Homo sapiens, UniProt O95076 139-225), sequence (O95076 139-225): as the sequence (O95076 139-225 N203Q) above, with Q65N counted along it
Assay [19] addresses PROP1 (Homo sapiens, UniProt O75360 56-141).
Assay [20] concerns the target PROP1 (Homo sapiens, UniProt O75360 56-141, R99H).
The target of assay [21] is ALX3 (Homo sapiens, UniProt O95076 139-225, L168Q).
ALX3 (Homo sapiens, UniProt O95076 139-225, L168Q), sequence (O95076 139-225 L168Q): as the sequence (O95076 139-225 N203Q) above, with L30Q, Q65N counted along it
Assay [22] deals with ALX3 (Homo sapiens, UniProt O95076 139-225, L168V).
ALX3 (Homo sapiens, UniProt O95076 139-225, L168V), sequence (O95076 139-225 L168V): as the sequence (O95076 139-225 N203Q) above, with L30V, Q65N counted along it
Assay [23] concerns the target PROP1 (Homo sapiens, UniProt O75360 56-141, F88S).
Assay [24] addresses HOXA7 (Homo sapiens, UniProt P31268 116-202, W177C).
In assay [25] the target is ALX3 (Homo sapiens, UniProt O95076 139-225, N203S).
ALX3 (Homo sapiens, UniProt O95076 139-225, N203S), sequence (O95076 139-225 N203S): as the sequence (O95076 139-225 N203Q) above, with Q65S counted along it
The target of assay [26] is HOXA2 (Homo sapiens, UniProt O43364 129-215, R185T).
HOXA2 (Homo sapiens, UniProt O43364 129-215, R185T), sequence (O43364 129-215 R185T): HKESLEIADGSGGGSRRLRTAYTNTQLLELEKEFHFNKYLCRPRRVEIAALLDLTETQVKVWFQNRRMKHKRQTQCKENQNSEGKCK
Assay [27] addresses HOXA2 (Homo sapiens, UniProt O43364 129-215, R185K).
The target in assay [28] is HOXA2 (Homo sapiens, UniProt O43364 129-215, Y150S).
HOXA2 (Homo sapiens, UniProt O43364 129-215, Y150S), sequence (O43364 129-215 Y150S): as the sequence (O43364 129-215 R185T) above, with Y22S, T57R counted along it
Assay [29] concerns the target HOXA2 (Homo sapiens, UniProt O43364 129-215).
The target of assay [30] is T1, SIX6 (Homo sapiens, UniProt O95475 114-200, L167I).
T1 sequence: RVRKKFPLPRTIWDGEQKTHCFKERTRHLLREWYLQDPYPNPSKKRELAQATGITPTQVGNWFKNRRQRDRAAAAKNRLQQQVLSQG

Assay [31] concerns the target T2, SIX6 (Homo sapiens, UniProt O95475 114-200, L167V).
T2 sequence: T1 sequence with I54V

Assay [32] addresses T3, SIX6 (Homo sapiens, UniProt O95475 114-200, T165I).
T3 sequence: T1 sequence with T52I, I54L

Assay [33] has as its target ALX4 (Homo sapiens, UniProt Q9H161 200-286).
Assay [34] addresses ALX4 (Homo sapiens, UniProt Q9H161 200-286, Q225E).
Assay [35] addresses T4, NKX2-6 (Homo sapiens, UniProt A6NCS4 118-204, R150C).
T4 sequence: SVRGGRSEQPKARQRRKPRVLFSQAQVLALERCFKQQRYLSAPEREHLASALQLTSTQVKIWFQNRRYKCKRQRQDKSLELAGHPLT

The target in assay [36] is HOXB6 (Homo sapiens, UniProt P17509 132-218, K202E).
HOXB6 (Homo sapiens, UniProt P17509 132-218, K202E), sequence (P17509 132-218 K202E): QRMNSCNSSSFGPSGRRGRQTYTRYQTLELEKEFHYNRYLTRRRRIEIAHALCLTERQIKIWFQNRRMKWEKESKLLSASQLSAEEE
For assay [37], the target named is MSX2 (Homo sapiens, UniProt P35548 130-214, R199I).
MSX2 (Homo sapiens, UniProt P35548 130-214, R199I), sequence (P35548 130-214 R199I): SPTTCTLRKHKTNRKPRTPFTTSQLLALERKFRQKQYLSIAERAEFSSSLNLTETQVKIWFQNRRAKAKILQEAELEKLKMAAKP
Assay [38] concerns the target MSX2 (Homo sapiens, UniProt P35548 130-214).
Assay [39] addresses MSX2 (Homo sapiens, UniProt P35548 130-214, F161Y).
Assay [40] deals with HOXB6 (Homo sapiens, UniProt P17509 132-218).
HOXB6 (Homo sapiens, UniProt P17509 132-218), sequence (P17509 132-218): as the sequence (P17509 132-218 K202E) above, with E71K counted along it

HOXC9 (Homo sapiens, UniProt P31274 178-260, K195R), sequence (P31274 178-260 K195R): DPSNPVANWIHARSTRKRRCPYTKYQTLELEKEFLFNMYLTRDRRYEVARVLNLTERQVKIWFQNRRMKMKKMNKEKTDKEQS
HOXA4 (Homo sapiens, UniProt Q00056 201-287, R217L), sequence (Q00056 201-287 R217L): as the sequence (Q00056 201-287) above, with R17L counted along it
HOXA4 (Homo sapiens, UniProt Q00056 201-287, W262R), sequence (Q00056 201-287 W262R): as the sequence (Q00056 201-287) above, with W62R counted along it
HOXC9 (Homo sapiens, UniProt P31274 178-260), sequence (P31274 178-260): as the sequence (P31274 178-260 R193K) above, with K16R counted along it
HOXA2 (Homo sapiens, UniProt O43364 129-215), sequence (O43364 129-215): as the sequence (O43364 129-215 R185T) above, with T57R counted along it
HOXD13 (Homo sapiens, UniProt P35453 263-343, T313A), sequence (P35453 263-343 T313A): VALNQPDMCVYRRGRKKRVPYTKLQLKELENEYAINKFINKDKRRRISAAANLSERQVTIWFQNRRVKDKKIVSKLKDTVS
HOXA2 (Homo sapiens, UniProt O43364 129-215, R185K), sequence (O43364 129-215 R185K): as the sequence (O43364 129-215 R185T) above, with T57K counted along it
HOXD13 (Homo sapiens, UniProt P35453 263-343), sequence (P35453 263-343): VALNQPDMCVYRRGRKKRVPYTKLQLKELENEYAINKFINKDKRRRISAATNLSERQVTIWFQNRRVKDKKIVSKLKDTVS
MSX2 (Homo sapiens, UniProt P35548 130-214), sequence (P35548 130-214): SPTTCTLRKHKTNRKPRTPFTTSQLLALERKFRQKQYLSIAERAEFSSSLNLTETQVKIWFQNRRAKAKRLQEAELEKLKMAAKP
PROP1 (Homo sapiens, UniProt O75360 56-141), sequence (O75360 56-141): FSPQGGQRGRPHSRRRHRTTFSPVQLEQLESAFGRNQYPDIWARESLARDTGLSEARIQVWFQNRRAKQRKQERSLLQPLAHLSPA
PROP1 (Homo sapiens, UniProt O75360 56-141, R99H), sequence (O75360 56-141 R99H): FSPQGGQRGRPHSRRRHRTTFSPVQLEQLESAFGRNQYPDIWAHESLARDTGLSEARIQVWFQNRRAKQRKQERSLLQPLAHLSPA
ALX4 (Homo sapiens, UniProt Q9H161 200-286), sequence (Q9H161 200-286): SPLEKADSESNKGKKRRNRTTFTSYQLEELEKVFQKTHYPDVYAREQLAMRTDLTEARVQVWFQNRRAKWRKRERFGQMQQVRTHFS
HOXA7 (Homo sapiens, UniProt P31268 116-202, W177C), sequence (P31268 116-202 W177C): as the sequence (P31268 116-202) above, with W62C counted along it
MSX2 (Homo sapiens, UniProt P35548 130-214, F161Y), sequence (P35548 130-214 F161Y): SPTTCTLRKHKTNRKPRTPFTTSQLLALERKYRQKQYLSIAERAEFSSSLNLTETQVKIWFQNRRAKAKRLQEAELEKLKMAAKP
ALX4 (Homo sapiens, UniProt Q9H161 200-286, Q225E), sequence (Q9H161 200-286 Q225E): as the sequence (Q9H161 200-286) above, with Q26E counted along it
PROP1 (Homo sapiens, UniProt O75360 56-141, F88S), sequence (O75360 56-141 F88S): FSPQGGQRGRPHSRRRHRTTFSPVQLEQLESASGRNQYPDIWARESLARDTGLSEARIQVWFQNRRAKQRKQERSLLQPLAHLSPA

With CCCGACGC, the binding signal is 9.83 upbm affinity estimate (log intensity, higher = more binding, comparable within an allelic series) in assay [1]; 9.46 upbm affinity estimate (log intensity, higher = more binding, comparable within an allelic series) in [2]; 9.86 upbm affinity estimate (log intensity, higher = more binding, comparable within an allelic series) in assay [3]; 9.54 upbm affinity estimate (log intensity, higher = more binding, comparable within an allelic series) in [4]; 9.45 upbm affinity estimate (log intensity, higher = more binding, comparable within an allelic series) in assay [5]; 9.42 upbm affinity estimate (log intensity, higher = more binding, comparable within an allelic series) in [6]. Besides, the binding signal in assay [7] is 9.26 upbm affinity estimate (log intensity, higher = more binding, comparable within an allelic series); in [8], 9.73 upbm affinity estimate (log intensity, higher = more binding, comparable within an allelic series); in assay [9], 9.49 upbm affinity estimate (log intensity, higher = more binding, comparable within an allelic series); in [10], 9.75 upbm affinity estimate (log intensity, higher = more binding, comparable within an allelic series); in [11], 9.96 upbm affinity estimate (log intensity, higher = more binding, comparable within an allelic series).
Consider GGGGGAAC, for which the binding signal in [1] is 9.66 upbm affinity estimate (log intensity, higher = more binding, comparable within an allelic series); in assay [12], 9.45 upbm affinity estimate (log intensity, higher = more binding, comparable within an allelic series); in assay [3] it was 9.7 upbm affinity estimate (log intensity, higher = more binding, comparable within an allelic series); in assay [8], 9.72 upbm affinity estimate (log intensity, higher = more binding, comparable within an allelic series); in assay [11], 9.64 upbm affinity estimate (log intensity, higher = more binding, comparable within an allelic series); in assay [13] it was 9.62 upbm affinity estimate (log intensity, higher = more binding, comparable within an allelic series).
Take GACCCTCC: the binding signal in assay [1] is 9.82 upbm affinity estimate (log intensity, higher = more binding, comparable within an allelic series); in assay [2] it was 9.64 upbm affinity estimate (log intensity, higher = more binding, comparable within an allelic series); in assay [3], 9.94 upbm affinity estimate (log intensity, higher = more binding, comparable within an allelic series); in assay [4], 9.69 upbm affinity estimate (log intensity, higher = more binding, comparable within an allelic series); in assay [6], 9.67 upbm affinity estimate (log intensity, higher = more binding, comparable within an allelic series); in assay [8] it was 9.94 upbm affinity estimate (log intensity, higher = more binding, comparable within an allelic series). For the same sequence, the binding signal is 9.65 upbm affinity estimate (log intensity, higher = more binding, comparable within an allelic series) in assay [10] and 9.9 upbm affinity estimate (log intensity, higher = more binding, comparable within an allelic series) in assay [11].
In the case of CCCCCTTC, the binding signal in assay [1] was 9.36 upbm affinity estimate (log intensity, higher = more binding, comparable within an allelic series); in assay [14] it was 7.86 upbm affinity estimate (log intensity, higher = more binding, comparable within an allelic series); in [15], 9.64 upbm affinity estimate (log intensity, higher = more binding, comparable within an allelic series); in [3], 9.27 upbm affinity estimate (log intensity, higher = more binding, comparable within an allelic series); in [16], 7.42 upbm affinity estimate (log intensity, higher = more binding, comparable within an allelic series); in assay [8], 9.19 upbm affinity estimate (log intensity, higher = more binding, comparable within an allelic series). Moreover, the binding signal in assay [17] is 9.78 upbm affinity estimate (log intensity, higher = more binding, comparable within an allelic series); in assay [18] it was 7.43 upbm affinity estimate (log intensity, higher = more binding, comparable within an allelic series); in assay [19], 6.16 upbm affinity estimate (log intensity, higher = more binding, comparable within an allelic series); in [20], 5.96 upbm affinity estimate (log intensity, higher = more binding, comparable within an allelic series); in assay [21], 7.31 upbm affinity estimate (log intensity, higher = more binding, comparable within an allelic series); in assay [22], 7.27 upbm affinity estimate (log intensity, higher = more binding, comparable within an allelic series). In addition, the binding signal in assay [23] was 5.76 upbm affinity estimate (log intensity, higher = more binding, comparable within an allelic series); in [24], 8.09 upbm affinity estimate (log intensity, higher = more binding, comparable within an allelic series); in [11] it was 9.31 upbm affinity estimate (log intensity, higher = more binding, comparable within an allelic series); in assay [25], 7.33 upbm affinity estimate (log intensity, higher = more binding, comparable within an allelic series).
Regarding ATGAATGA, the binding signal in assay [1] was 10.2 upbm affinity estimate (log intensity, higher = more binding, comparable within an allelic series); in assay [2], 11.2 upbm affinity estimate (log intensity, higher = more binding, comparable within an allelic series); in assay [26] it was 9.4 upbm affinity estimate (log intensity, higher = more binding, comparable within an allelic series); in assay [3], 11.1 upbm affinity estimate (log intensity, higher = more binding, comparable within an allelic series); in assay [4], 11 upbm affinity estimate (log intensity, higher = more binding, comparable within an allelic series); in [6] it was 11.2 upbm affinity estimate (log intensity, higher = more binding, comparable within an allelic series). Besides, the binding signal in [27] is 11.9 upbm affinity estimate (log intensity, higher = more binding, comparable within an allelic series); in assay [8], 11.5 upbm affinity estimate (log intensity, higher = more binding, comparable within an allelic series); in assay [28] it was 10.9 upbm affinity estimate (log intensity, higher = more binding, comparable within an allelic series); in assay [29], 9.56 upbm affinity estimate (log intensity, higher = more binding, comparable within an allelic series).
Consider AGATGATA, for which the binding signal in assay [30] was 11.1 upbm affinity estimate (log intensity, higher = more binding, comparable within an allelic series); in assay [31], 10.9 upbm affinity estimate (log intensity, higher = more binding, comparable within an allelic series); in [32], 10.9 upbm affinity estimate (log intensity, higher = more binding, comparable within an allelic series).
As to ACCTTCGC, the binding signal is 9.98 upbm affinity estimate (log intensity, higher = more binding, comparable within an allelic series) in assay [1]; 8.16 upbm affinity estimate (log intensity, higher = more binding, comparable within an allelic series) in assay [33]; 8.2 upbm affinity estimate (log intensity, higher = more binding, comparable within an allelic series) in assay [34]; 9.99 upbm affinity estimate (log intensity, higher = more binding, comparable within an allelic series) in assay [3]; 9.8 upbm affinity estimate (log intensity, higher = more binding, comparable within an allelic series) in assay [8]; 10.1 upbm affinity estimate (log intensity, higher = more binding, comparable within an allelic series) in assay [11].
Regarding CCCCAGGC, the binding signal in assay [1] was 9.71 upbm affinity estimate (log intensity, higher = more binding, comparable within an allelic series); in assay [12], 9.11 upbm affinity estimate (log intensity, higher = more binding, comparable within an allelic series); in assay [3], 9.7 upbm affinity estimate (log intensity, higher = more binding, comparable within an allelic series); in assay [35], 9.25 upbm affinity estimate (log intensity, higher = more binding, comparable within an allelic series); in assay [5] it was 9.43 upbm affinity estimate (log intensity, higher = more binding, comparable within an allelic series); in assay [7] it was 9.37 upbm affinity estimate (log intensity, higher = more binding, comparable within an allelic series). For the same sequence, the binding signal in assay [8] was 9.62 upbm affinity estimate (log intensity, higher = more binding, comparable within an allelic series); in [9] it was 9.53 upbm affinity estimate (log intensity, higher = more binding, comparable within an allelic series); in assay [11], 9.76 upbm affinity estimate (log intensity, higher = more binding, comparable within an allelic series); in assay [13] it was 9.25 upbm affinity estimate (log intensity, higher = more binding, comparable within an allelic series).
As to GCCCGGAC, the binding signal in assay [1] was 9.85 upbm affinity estimate (log intensity, higher = more binding, comparable within an allelic series); in [36], 9.01 upbm affinity estimate (log intensity, higher = more binding, comparable within an allelic series); in assay [3] it was 9.75 upbm affinity estimate (log intensity, higher = more binding, comparable within an allelic series); in [37], 9.48 upbm affinity estimate (log intensity, higher = more binding, comparable within an allelic series); in assay [8], 9.68 upbm affinity estimate (log intensity, higher = more binding, comparable within an allelic series); in assay [38] it was 9.46 upbm affinity estimate (log intensity, higher = more binding, comparable within an allelic series). The binding signal in assay [39] is 9.5 upbm affinity estimate (log intensity, higher = more binding, comparable within an allelic series); in [11] it was 9.88 upbm affinity estimate (log intensity, higher = more binding, comparable within an allelic series); in assay [40] it was 8.94 upbm affinity estimate (log intensity, higher = more binding, comparable within an allelic series).
With CAGGCTTC, the binding signal in assay [1] is 9.89 upbm affinity estimate (log intensity, higher = more binding, comparable within an allelic series); in assay [2] it was 9.38 upbm affinity estimate (log intensity, higher = more binding, comparable within an allelic series); in assay [15], 9.9 upbm affinity estimate (log intensity, higher = more binding, comparable within an allelic series); in [12], 9.37 upbm affinity estimate (log intensity, higher = more binding, comparable within an allelic series); in [26], 7.14 upbm affinity estimate (log intensity, higher = more binding, comparable within an allelic series); in [3], 9.71 upbm affinity estimate (log intensity, higher = more binding, comparable within an allelic series). The binding signal in assay [4] was 9.43 upbm affinity estimate (log intensity, higher = more binding, comparable within an allelic series); in assay [6], 9.37 upbm affinity estimate (log intensity, higher = more binding, comparable within an allelic series); in assay [27], 10.5 upbm affinity estimate (log intensity, higher = more binding, comparable within an allelic series); in assay [8], 9.69 upbm affinity estimate (log intensity, higher = more binding, comparable within an allelic series); in assay [17], 9.96 upbm affinity estimate (log intensity, higher = more binding, comparable within an allelic series); in assay [10], 9.74 upbm affinity estimate (log intensity, higher = more binding, comparable within an allelic series). Further, the binding signal in assay [28] was 10.4 upbm affinity estimate (log intensity, higher = more binding, comparable within an allelic series); in assay [11], 9.89 upbm affinity estimate (log intensity, higher = more binding, comparable within an allelic series); in [13] it was 9.5 upbm affinity estimate (log intensity, higher = more binding, comparable within an allelic series); in [29] it was 7.25 upbm affinity estimate (log intensity, higher = more binding, comparable within an allelic series).
